Inconclusive results are not listed. Entries that show only a call come without a potency. Activity calls are given as the source filed them. Unless noted, calls follow the shape of the dose curve; as a rule, active = well fitted curve in the direction sought with a large enough effect; inconclusive = small, poorly fitted or top-dose-only effect, or another doubt; inactive = no such curve, though single readings can be large; an effect the other way counts as inactive or inconclusive. Where a SMILES comes first, the peptide text is derived from it. [ ]: non-standard residue; d: D form. 2Abz = Nc1ccccc1C(=O)O
Legend:
[1] = target: Glutathione peroxidase 1 (Homo sapiens) (UniProt P07203); assay: Primary qHTS Assay for Inhibitors of Recombinant Selenoprotein Glutathione Peroxidase 1 (GPX1) (AID 1845191); also: nearly all actives have a fitted effect of over 65% in size
Outline: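 NADPH consumption tracked by fluorescence at 340/450 nm between t=0 and t=15 min, room temperature. Final mix: 10 nM GPX1, 100 nM glutathione reductase, 1 mM GSH, 0.5 mM NADPH, 0.5 mM cumene hydroperoxide, 0.01% BSA; 30 min compound–enzyme preincubation.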

[2] = target: Phospholipid hydroperoxide glutathione peroxidase GPX4 (Homo sapiens) (UniProt P36969); assay: Primary qHTS Assay for Inhibitors of Recombinant Selenoprotein Glutathione Peroxidase 4 (GPX4) (AID 1845192); also: nearly all actives have a fitted effect of over 65% in size; also: potency is read from the fitted curve at half-maximal effect
Outline: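 NADPH consumption followed by fluorescence at 340/450 nm, t=0 and after 15 min at room temperature. Reaction started with cumene hydroperoxide (0.5 mM final) after 30 min compound–GPX4 preincubation; final 200 nM GPX4, 100 nM GR, 1 mM GSH, 0.5 mM NADPH.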

[3] = Primary fluorescence-based thiol-reactive (MSTI) qHTS assay for identification of artifact compounds. (AID 1845221); also: nearly all actives have a fitted effect of over 65% in size; also: potency is read from the fitted curve at half-maximal effect
Outline: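 Curve-fitted percent inhibition (4-parameter Hill) derived from fluorescence, Ex 525/Em 598 nm, scaled with Acetyl-MSTI and MSTI; 1 h incubation at room temperature.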

[4] = tested on: Nanoluciferase (engineered Oplophorus gracilirostris luciferase); assay: Primary Nanoluciferase (NLuc) qHTS assay for identification of artifact compounds. (AID 1845222); also: series mostly up to about 54 µM
Outline: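 Compounds are pinned into diluted (1:55) conditioned medium of NLuc-expressing S16 cells and held 15 min at room temperature protected from light. Nano-Glo substrate follows, and luminescence is read 5 min later.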

[5] = Primary redox qHTS assay for identification of artifact compounds. (AID 1845223)
Outline: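 Redox-cycling detection via DTT (250 uM final) oxidation coupled to Amplex Red (25 uM)/HRP (250 mU/mL) in HBSS. 15 min preincubation plus 30 min after DTT, room temperature. Ex/Em 525/598 nm; 4-parameter Hill fit against DMSO and 10 uM DA3003.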

[6] = qHTS drug screen for cell cycle checkpoint inhibitors in PARPi-resistant BRCA-mutant ovarian cancer cell lines. (AID 1963452; calls by dose curve); settings: PEO1/OlaR viability, CellTiter-Glo luminescence, 96 h, stronger effect = lower value
Outline: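 PEO1, PEO4 and PEO1/OlaR ovarian cancer cells, 600 per well, exposed 96 h at 37C to a dilution series. Viability read by CellTiter-Glo luminescence, normalized to DMSO and empty wells; activity summarized as Z-AUC.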

[7] = measured here: PEO1 parental Z-AUC

Chain of Glutathione peroxidase 1 (Homo sapiens) (P07203 whole entry, looked up): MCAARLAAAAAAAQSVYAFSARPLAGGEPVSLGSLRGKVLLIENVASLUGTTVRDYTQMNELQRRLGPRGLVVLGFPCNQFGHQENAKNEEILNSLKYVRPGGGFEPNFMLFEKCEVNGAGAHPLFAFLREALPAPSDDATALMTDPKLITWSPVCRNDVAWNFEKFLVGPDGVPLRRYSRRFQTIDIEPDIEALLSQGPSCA
Chain of Phospholipid hydroperoxide glutathione peroxidase GPX4 (Homo sapiens) (P36969 whole entry, looked up): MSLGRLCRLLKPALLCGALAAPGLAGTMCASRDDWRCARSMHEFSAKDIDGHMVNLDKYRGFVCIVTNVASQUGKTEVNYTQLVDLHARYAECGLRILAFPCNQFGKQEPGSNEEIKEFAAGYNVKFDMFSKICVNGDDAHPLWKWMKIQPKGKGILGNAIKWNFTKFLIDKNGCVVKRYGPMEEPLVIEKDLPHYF

## CCC(C)C1NC(=O)C2CCCN2C(=O)C(C(C)C)NC(=O)c2ccccc2NC(=O)C(Cc2ccc(O)cc2)NC(=O)C(C)NC(=O)C(C(C)O)NC1=O (stereo not given) (cyclo([2Abz]VPITAY); configuration not given here)
[1]
  Potency: inactive
[2]
  Potency: inactive
[3]
  Potency: inactive
[4]
  Potency: inactive
[5]
  Potency: inactive

## COc1ccc([C@H]2Cc3cccc(O)c3C(=O)O2)cc1
[1]
  Potency: inactive
[2]
  Potency: inactive
[3]
  Potency: inactive
[4]
  Potency: inactive
[5]
  Potency: inactive

## O=C(NCC(=O)N1CC[C@H](NC2CCC(O)(c3ccc(-c4ncccn4)cn3)CC2)C1)c1cccc(C(F)(F)F)c1 (stereo not given in full)
[1]
  Potency: inactive
[2]
  Potency: inactive
[3]
  Potency: inactive
[4]
  Potency: inactive
[5]
  Potency: inactive
[6]
  Z-AUC: -0.56 (inactive)
[6]; [7]
  Z-AUC: -0.577
[6]; measured here: PEO4 Z-AUC
  Z-AUC: -0.816

## C[C@@H](OC(=O)/C=C/c1ccc(O)cc1)C1=C[C@]2(C=C[C@@H]3C(C(=O)O)=CO[C@@H](O[C@@H]4O[C@H](CO[C@@H]5O[C@H](CO)[C@@H](O)[C@H](O)[C@H]5O)[C@@H](O)[C@H](O)[C@H]4O)[C@@H]32)OC1=O
[1]
  Potency: inactive
[2]
  Potency: inactive
[3]
  Potency: 3.98 µM (active)
[4]
  Potency: inactive
[5]
  Potency: inactive

## CC1CCC2(C(=O)OC3OC(CO)C(O)C(O)C3O)CCC3(C)C(=CCC4C5(C)CC(O)C(O)C(C)(C(=O)O)C5CCC43C)C2C1(C)O (stereo not given)
[1]
  Potency: inactive
[2]
  Potency: inactive
[3]
  Potency: inactive
[4]
  Potency: inactive
[5]
  Potency: inactive

## Oc1ccc([C@H]2COc3cc(O)ccc3C2)cc1
[1]
  Potency: inactive
[2]
  Potency: inactive
[3]
  Potency: inactive
[4]
  Potency: inactive
[5]
  Potency: inactive

## O=C1C[C@@H](c2ccc(O)cc2)Oc2cc(O)ccc21
[1]
  Potency: inactive
[2]
  Potency: inactive
[3]
  Potency: inactive
[4]
  Potency: inactive
[5]
  Potency: inactive

## COc1cc2c(Nc3ccc(Cl)c(Cl)c3F)ncnc2cc1OCC1C[C@@H]2CN(C)C[C@@H]2C1 (stereo not given in full)
[1]
  Potency: inactive
[2]
  Potency: inactive
[3]
  Potency: inactive
[4]
  Potency: inactive
[6]
  Z-AUC: -0.294 (inactive)
[6]; [7]
  Z-AUC: -0.529
[6]; measured here: PEO4 Z-AUC
  Z-AUC: -0.609

## CC(C)CC(=O)n1cc(C(N)=O)c(=O)cc1C(O)c1ccccc1 (stereo not given)
[1]
  Potency: inactive
[2]
  Potency: inactive
[4]
  Potency: inactive

## N#Cc1ccnc(N2C(=O)CC[C@H]2C(=O)N(c2cncc(F)c2)[C@H](C(=O)NC2CC(F)(F)C2)c2ccccc2Cl)c1
[1]
  Potency: inactive
[2]
  Potency: inactive
[3]
  Potency: inactive
[4]
  Potency: inactive
[5]
  Potency: inactive
[6]
  Z-AUC: 1.18 (inactive)
[6]; [7]
  Z-AUC: 1.11
[6]; measured here: PEO4 Z-AUC
  Z-AUC: 1.26

## C=C1CC[C@H]2[C@@H](/C=C(\C)C(=O)[C@@]3(OC(C)=O)C[C@H](C)[C@H](OC(C)=O)[C@@H]3[C@H]1OC(C)=O)C2(C)C
[1]
  Potency: inactive
[2]
  Potency: inactive
[3]
  Potency: inactive
[4]
  Potency: inactive
[5]
  Potency: inactive

## NS(=O)(=O)NCCNc1nonc1C(=Nc1ccc(F)c(Br)c1)NO
[1]
  Potency: inactive
[2]
  Potency: inactive
[3]
  Potency: inactive
[4]
  Potency: inactive
[5]
  Potency: inactive
[6]
  Z-AUC: 1.03 (inactive)
[6]; [7]
  Z-AUC: 0.698
[6]; measured here: PEO4 Z-AUC
  Z-AUC: 1.08

## CC1(C)C(O)CCC2(C)C1C(O)C=C1COC(=O)C12O (stereo not given)
[1]
  Potency: inactive
[2]
  Potency: inactive
[4]
  Potency: inactive
[5]
  Potency: inactive

## O=C(O)c1ccc(CCCc2ccc(OCCc3ccc(F)cc3)cc2)o1
[1]
  Potency: inactive
[2]
  Potency: 16.1 µM (active)
[3]
  Potency: inactive
[4]
  Potency: inactive
[6]
  Z-AUC: 0.294 (inactive)
[6]; [7]
  Z-AUC: 0.863
[6]; measured here: PEO4 Z-AUC
  Z-AUC: 0.926
